Measurements from PubChem BioAssay (NCI).
This is part of a sample that, as a whole, favours compounds with a hit. Of some 83,000 tested, about 20% had one in any assay.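 For each line, cells grew in 96-well plates with the test compound present at a single concentration for 48 hours.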 A number with no mark means an inactive call. Active and inactive are the calls of the source.

What follows are molecules tested on CAKI-1 renal (assay: NCI-60 one-dose screen, 48 h (100 = growth as untreated, 0 = no growth, -100 = all killed)). Conditions: 10 µM unless noted.
Procedure: Growth inhibition of the CAKI-1 human tumor cell line is measured as a screen for anti-cancer activity. Cells are grown in 96 well plates and exposed to the test compound for 48 hours. Compounds are tested at a single concentration, which is 10^-5 M for most compounds. The reported endpoint is percent growth (GI% or GIPRCNT), where numbers from 0 - 100% represent growth inhibition, and numbers from -100% - 0 represent cell death. For example, a value of 40 represents 60% growth inhibition. A value of 0 means no net growth occurred over the course of the experiment. A value of -40 indicates 40% of cells at the beginning of the experiment died by the end of the experiment. A value of -100 means all cells are dead at the end of the experiment.
NCI-60 Human Tumor Cell Lines Screen was performed using the standard one-dose NCI protocol, which is described in more detail at https://dtp.cancer.gov/discovery_development/nci-60/default.htm.
Compounds with GIPRCNT values below 10 were considered active. Activity score was based on GIPRCNT using the following formula: […]
Score is 0 for GIPRCNT values of 100 or above, 50 for GIPRCNT values of 0, and 100 for GIPRCNT values of -100.

Structure (SMILES)	growth
CCOC(=O)/C=C/c1cccc2c1C(=O)NC(C)(c1cc3cc(Cl)ccc3oc1=O)N2 (stereo not given)	10.5%
N#Cc1c(-c2ccc(Br)cc2)nc2n[nH]c(-c3ccc(Br)cc3)c2c1-c1ccc(C(F)(F)F)cc1	2.69% (active)
COc1ccc(-c2ccnc(SCc3cc4ccccc4[nH]c3=O)n2)cc1	55.1%
COc1ccc2c(c1)C(=N/N=C(\C)c1ccc(OC)c(S(N)(=O)=O)c1)C(=O)N2	79.5%
O=C(c1ccc(OCCN2CCOCC2)cc1)C1[C@H](c2ccc(Cl)cc2)[C@@H](c2ccccc2)NC12C(=O)Nc1ccc(Br)cc12 (stereo not given in full)	15.4%
COc1cc(OC)c2c3nc4cc(C)c(C)cc4nc3n(CCN(C)C)c2c1	50.5%
COc1cc2c(c(OC)c1OC)C(=O)CC(c1cccc(NC(=O)c3cc(NC(=O)[C@H](CO)NC(=O)OC(C)(C)C)ccc3Cl)c1)O2 (stereo not given in full)	31.2%
CN(C)c1nc(NCCNS(=O)(=O)c2ccc(C(=O)/C=C/c3ccc(Cl)cc3)cc2)nc(Nc2ccc(F)cc2)n1	-23.3% (active)
Brc1ccc(N/N=C/c2c[nH]c3ccc(Br)cc23)nc1	-24.4% (active)
NS(=O)(=O)c1ccc(NNC(=O)CCC(=O)c2ccccc2)cc1	90.2%
C#CCOc1cc(N(CC)CC)ccc1C(C(=O)NC(C)(C)C)N(C(=O)C1CCc2cc(F)ccc2O1)c1ccc(Br)cc1 (stereo not given)	58.7%
COc1cc(-c2ccc(/C=N/NC(=O)c3[nH]c4ccc(Br)cc4c3-c3ccccc3)s2)cc(OC)c1OC	71.6%
O=c1[nH]c2ccccc2cc1CSc1nccc(-c2ccc3ccccc3c2)n1	56.6%
CN1CCN(c2ccc3c(c2)nc(NNC(=O)c2ncccn2)c2cccn23)CC1	-80.9% (active)
COc1ccc(C(=O)/C=C/c2ccc(OC)c(OCc3ccccc3)c2)cc1OC	39.4%
N/C(=N\N=C\c1ccc([N+](=O)[O-])cc1)c1c(N)nc(=S)[nH]c1-c1ccc(Cl)cc1Cl	78.9%
COc1c(F)ccc(C(=O)Nc2ccc3nc(NC(=O)C4CCCN(S(=O)(=O)c5cccc(C(F)(F)F)c5)C4)sc3c2)c1F (stereo not given)	83.1%
O=C(c1ccccc1)c1ccc2nc(-c3cccc(Cl)c3)[nH]c2c1	106%
C#CCOc1cc(N(CC)CC)ccc1C(C(=O)NC(C)(C)C)N(C(=O)C1CCc2cc(F)ccc2O1)c1ccccc1Br (stereo not given)	44.7%
Cc1c(C(=O)NNC(=O)c2ccc(Cl)cc2)nnn1-c1ccc(Br)cc1	87.9%

Structure (SMILES)	growth
C=C1CCC2C3(C)COC(c4cc(F)cc(F)c4)OC3CCC2(C)C1CC(O)C1=CCOC1=O (stereo not given)	60.3%
COc1cc2oc(-c3cccc(C(=O)Nc4ccc(Cl)cc4)c3)cc(=O)c2c(OCC(=O)N[C@@H](Cc2ccccc2)C(=O)O)c1OC	91.2%
Cn1cc(-c2cc(N)n3nc(-c4cn(C)c5ncc(Br)cc45)cc3n2)c2cc(Br)cnc21	56.6%
COc1cc2c(c(OC)c1OC)C(=O)CC(c1cccc(NC(=O)c3cccc([N+](=O)[O-])c3)c1)O2 (stereo not given)	22.1%
C/C(=N\N=C1/C(=O)Nc2ccc(Cl)cc21)c1ccc2c(c1)Nc1ccccc1S2	6.63% (active)
COc1cc(NC(=O)c2cccc(C3CCc4c(cc(OC)c(OC)c4OC)O3)c2)cc(OC)c1OC (stereo not given)	14.8%
COc1cc(C2CC(c3cc(OC)c(OC)c(OC)c3)=NN2C(C)=O)ccc1OCc1ccc(F)cc1 (stereo not given)	53.2%
Cc1ncsc1-c1ccc(CNC(=O)[C@@H]2C[C@@H](O)CN2C(=O)[C@@H](NC(=O)C2(F)CC2)C(C)(C)C)c(OCCOCCOCCOCCOc2nc(Nc3cc(S(C)(=O)=O)ccc3N[C@@H](c3cccc4c3OC(F)(F)O4)c3ncccc3Cl)nc(N3CCNCC3)n2)c1	101%
COc1ccc2nc(Nc3cccc(NC(=O)c4ccc(CN5CCCN(C)CC5)c(C(F)(F)F)c4)c3)ccc2c1	-65.2% (active)
CCOC(=O)C1=C(N)N(c2ccccc2)C2=C(C(=O)CC(C)(C)C2)C1c1ccc(Cl)cc1Cl (stereo not given)	23.1%
COc1ccc(-c2cc(C(=O)NCc3ccccc3)nn2-c2ccc(S(C)(=O)=O)cc2)cc1OC	87.1%
CC(=O)N1CCN(Cc2ccc3c(NNC(=O)c4cnccn4)nc4cc(F)ccc4n23)CC1	13.1%
Cc1cccc(Nc2nc3ccccc3nc2/C=C/c2ccc(F)cc2)c1	79.9%
CC(=O)Nc1ccc(-c2cn(-c3cccc(C(=O)Nc4ccc(N5CCN(C)CC5)cc4)c3)nn2)cn1	98.2%
COc1ccc(/C=C2\C(=N)N=C(SCc3nc4ccccc4[nH]3)NC2=O)cc1	92.8%
Cc1ccc2c(N)c(C(=O)Nc3ccc(OC(F)(F)F)cc3)sc2n1	55.8%
C#CCOc1ccc(/C=N/Nc2nc(-c3ccc(F)cc3)cs2)cc1OC	56.2%
C#CCOc1cc(N(CC)CC)ccc1C(C(=O)NC(C)(C)C)N(C(=O)C1CCc2cc(F)ccc2O1)c1ccc(F)c(Cl)c1 (stereo not given)	41.1%
Cn1cc(-c2nc(N)nnc2-c2c[nH]c3ccc(Br)cc23)c2cccnc21	47.9%
CC1(C)CC[C@]2(C(=O)Nc3ccccc3)CC[C@]3(C)C(=CCC4[C@@]5(C)C[C@@H](O)[C@H](O)[C@@](C)(CO)C5CC[C@]43C)C2C1 (stereo not given in full)	44.1%
